# Source: PubChem BioAssay
# Mtb hypoxia inh = reduces hypoxia-regulated biosensor signal in M. tuberculosis | 0.1% of 300,000 active | AID 1159583 | fluorescence inhibition, % (no concentration beside the values) | M. tuberculosis hypoxia-regulated fluorescent reporter, fluorescence; in the data active means fluorescence inhibition mostly above about 23%, no sharp cut-off; inactive means mostly below about 17%
# DUSP3 inh = DUSP3 (human) phosphatase inhibition. P51452. recombinant VHR phosphatase, pNPP absorbance. inhibition, % at 13.3 µM. 0.52% of 290,000 active; in the data active means inhibition above about 50%
# Target sequence (P51452 whole entry, looked up): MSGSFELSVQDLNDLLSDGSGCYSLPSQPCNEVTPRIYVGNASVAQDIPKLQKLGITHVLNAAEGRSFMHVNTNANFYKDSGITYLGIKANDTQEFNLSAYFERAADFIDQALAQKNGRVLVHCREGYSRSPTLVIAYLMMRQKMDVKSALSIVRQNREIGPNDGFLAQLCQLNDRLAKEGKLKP
# FadD28 binding = inhibitors of Mycobacterium tuberculosis FadD28 bisubstrate binding. FadD28 bisubstrate probe binding, fluorescence polarization. inhibition, % at 12.5 µM. 0.22% of 360,000 active. AID 588549; in the data active means inhibition above about 8.5%, passing the limit was not always enough
# Mtb BioA inh = blocks M. tuberculosis BioA enzyme activity | purified M. tuberculosis BioA enzyme, plate reader | inhibition, % at 9.99 µM | 0.096% of 360,000 active; in the data active means inhibition above about 40%
# SARS 3CLpro inh = SARS-CoV 3CLpro protease inhibition. inhibition, % at 6 µM. recombinant SARS-CoV 3CLpro, quenched FRET peptide cleavage. 0.14% of 290,000 active. AID 1706; in the data active means inhibition above about 12%
# Hits are given with their value; - = inactive; . = not tested or not shown. A selection: hits, their analogues and other compounds. The true share with any hit is near 0.7%.
SMILES,Mtb hypoxia inh,DUSP3 inh,FadD28 binding,Mtb BioA inh,SARS 3CLpro inh
CC1CCC2[C@@H](C)C(=O)OC3O[C@]4(C)CCC1C32OO4 (some centres undefined),84.3,.,-,-,.
Cc1ccc(NC(=O)Nc2sc(=S)n(C)c2C)cc1,-,-,11.1,-,-
CC(=O)C(=CN(C)C)C(=O)Nc1ccc(Cl)cc1Cl,-,.,.,.,.
O=C(CSc1nc2c(c(=O)n1-c1ccc(F)cc1)SCC2)N1CCCC1,.,-,-,-,-
COC(=O)C1=C(C(=O)OC)C2N(C)c3ccc(OC)cc3[C@@]23CC(C(=O)OC)N(C(=O)c2ccc(Br)cc2)C3=N1 (some centres undefined),-,.,.,.,.
CC1=NN(c2ccccc2)C(=O)C1=Cc1ccccc1,.,.,-,-,.
CN(C)S(=O)(=O)n1cnc(C2C3C(=O)OCC3C[C@@]23N=CN(Cc2ccccc2)C3=O)c1 (some centres undefined),-,.,.,.,.
c1csc(CN2CCNCC2)c1,-,55.5,-,.,-
O=C(O)Cc1ccc(N=Nc2c(O)c(C(=O)O)cc3ccccc23)cc1,-,-,13.6,-,-
CCC(C(=O)NC1CCCCC1)n1c(SCc2ccccc2F)nc2ccncc21 (centres undefined),-,-,9.3,-,-
COc1ccc(CCNC(=O)c2cc3c(=O)n4ccccc4nc3n(Cc3ccco3)c2=N)cc1OC,38.9,-,-,-,-
COc1ccc(C(=O)N2CC3(CC(c4cccc(NC(=O)CC(c5ccccc5)c5ccccc5)c4)=NO3)CC2C(N)=O)cc1 (centres undefined),-,.,.,.,.
COC(=O)C1=C(c2cccc(OC)c2OC)CC2CCC1N2C(=O)NCc1ccc(C(F)(F)F)cc1 (centres undefined),-,.,.,.,.
O=C1/C(=C\c2cc([N+](=O)[O-])ccc2O)SC(=S)N1Cc1ccc(Cl)cc1,-,-,8.6,-,-
O=C(CCS(=O)(=O)c1ccc(F)cc1)N1CCN(c2ccccc2)CC1,-,.,-,-,.
COc1ccc(N(C(=O)CCl)C(C(=O)NC2CCCCC2)c2cccnc2)cc1 (centres undefined),.,-,-,.,21.2
O=C(CN1CCOCC1)NN=Cc1ccc(-c2cccc(Cl)c2Cl)o1,-,.,.,.,.
CS/C(=N\S(=O)(=O)c1ccc(N)cc1)NS(=O)(=O)c1cccs1,.,-,30.4,-,-
COc1cc(C=NNC(=O)c2cc[n+]([O-])cc2)cc(OC)c1OC,-,.,.,.,.
COC(=O)CSc1[nH]c2ccc(Br)cc2c1[N+](=O)[O-],37,-,-,.,-
COC(=O)C1=C(c2cccc(OC)c2OC)CC2CCC1N2C(=O)N1CCC(C)CC1 (centres undefined),-,.,.,.,.
CC(=O)N1CC[C@H]2[C@@H]1c1cc(-c3cccc(F)c3)ccc1N(C)[C@H]2CO,.,.,.,-,.
O=C(NC(=S)Nc1cccc(S(=O)(=O)NC2=NCCC2)c1)c1cc(-c2ccco2)nc2ccccc12,-,-,-,-,-
O=C(O)c1ccc(NS(=O)(=O)c2ccc3c(c2)C2C=CCC2C(c2ccccc2F)N3)cc1 (centres undefined),-,-,43,.,-
CC(SCc1cc(=O)n2c([nH]c3ccccc32)c1C#N)C(=O)O (centres undefined),-,-,10.3,-,-
SMILES,Mtb hypoxia inh,DUSP3 inh,FadD28 binding,Mtb BioA inh,SARS 3CLpro inh
CC1CCCCN1S(=O)(=O)c1ccc(C(=O)Nc2ccccc2-c2nc3ccccc3[nH]2)cc1 (centres undefined),-,-,-,-,-
O=C(CC1CC=CCCC(Cc2ccc(F)cc2)C(=O)OCCNC1=O)NC(CO)Cc1ccccc1 (centres undefined),-,.,.,.,.
COc1cc(C(=O)NNC(=O)CCOc2ccccc2C)cc(OC)c1OC,-,.,-,-,.
CC(C)Oc1ccccc1C1CC(=O)Nc2c1c(=O)n(C)c(=O)n2C (centres undefined),-,59,.,.,-
CC1Cc2nc(SCC(=O)N3CCN(c4ccccc4)CC3)n(C)c(=O)c2S1 (centres undefined),-,-,-,-,-
COc1cccc(C(=O)Nc2cccnc2)c1,-,-,-,.,-
CC(C)(C)OC(=O)NCCCCC(NC(=O)c1[nH]cnc1C(=O)Nc1ccc(Cl)cc1)C(=O)OC(C)(C)C (centres undefined),-,.,.,.,.
COc1ccccc1C(=O)N/C(=C\c1cn(C)c2ccccc12)C(=O)NCCCN1CCOCC1,-,57.0,-,-,-
O=C(NN=C1CCCC1)c1cccc(Br)c1,-,53.9,-,-,-
COc1cc(C=CC(=O)O)cc(OC)c1OC,-,.,.,.,.
Cc1ccc(NC(=O)CN2C(=O)S/C(=C/c3ccc(O)c([N+](=O)[O-])c3)C2=O)cc1C,-,-,31,.,-
CC1CCN(CCCNC(=O)C2CCC(CNS(=O)(=O)c3cccc4nsnc34)CC2)CC1 (centres undefined),-,51,-,-,-
Cc1ccc(NC(=O)Cn2ncc3c([nH]c4ccccc43)c2=O)cc1Cl,-,58,-,-,-
O=c1cc(-c2ccccc2Cl)oc2c(NS(=O)(=O)c3cc(Cl)cc(Cl)c3O)ccc(O)c12,.,-,13.0,-,-
Cc1nn(CCC(N)=O)c2nc(-c3cccs3)cc(C(F)(F)F)c12,-,-,-,.,-
CCOc1cc(C(=O)NCCN2C(=O)S/C(=C\c3cccnc3)C2=O)cc(OCC)c1OCC,.,53.4,-,.,-
COCCn1nnnc1CN(CCc1ccc(OC)c(OC)c1)Cc1cc2ccc(C)cc2[nH]c1=O,-,52,-,.,-
CCN1/C(=C/c2cc[n+](CCCS(=O)(=O)[O-])c3ccccc23)Sc2ccccc21,-,-,-,.,-
Cc1ccc(S(=O)(=O)NCCOCCNS(=O)(=O)c2ccc(C)cc2)cc1,-,-,-,-,-
COc1cc(C(C)=O)ccc1OCc1cc(C(=O)N(C)CCC2CCCCO2)no1 (centres undefined),-,58,-,-,-
Cc1ccccc1OCC(=O)NCCNC(=O)c1ccccn1,-,54.4,-,-,-
CSc1ccc(C(=O)C2CCCN(C(=O)CCc3cnn(C)c3)C2)cc1 (centres undefined),-,50,.,-,-
CCC(C)(C)NC(=O)C(c1cccn1C)N(C(=O)Cn1nnc2ccccc21)c1ccc(F)cc1 (centres undefined),-,-,-,-,-
O=C(O)CN1C(=O)/C(=C\c2cc(Br)ccc2OCc2ccc(Cl)cc2)SC1=S,-,57.3,-,-,-
O=C(O)/C(=C\c1ccccc1OC(F)F)c1ccc(-c2ccccc2)cc1,-,-,-,-,-
SMILES,Mtb hypoxia inh,DUSP3 inh,FadD28 binding,Mtb BioA inh,SARS 3CLpro inh
CC(CC(=O)Nc1ccc2c(c1)OCCO2)=NNC(=O)COc1ccc(C)cc1,-,.,.,.,.
CCOC(=O)C(CC)n1cnc2c(nnn2-c2ccc(C)cc2)c1=O (centres undefined),-,-,-,-,-
CCOC(=O)C1CCN(S(=O)(=O)c2ccc(-c3ccc(=O)[nH]n3)o2)CC1,-,51,-,-,-
Cc1ccc(Cl)cc1N1CCN(C(=O)c2ccc3c(c2)CCN3S(C)(=O)=O)CC1,.,57,-,-,-
COc1cccc(CNCC(O)COc2ccc(C(=O)c3ccccc3)cc2)c1 (centres undefined),-,52.0,-,-,-
CCN(CC)c1ccc2nc3ccc(N)cc3[n+](-c3ccccc3)c2c1,.,.,48.2,-,.
O=C(Oc1c(CN2CCOCC2)cc(Cl)c2cccnc12)c1cccs1,-,52,-,-,-
CC(C)CC1CN=C(Nc2ccccc2)N1CC1CCCC1 (centres undefined),-,.,.,.,.
CS(=O)(=O)c1ccc(-n2nnc3ccccc32)c([N+](=O)[O-])c1,-,-,-,-,-
